Pf growth 96h = P. falciparum growth inhibition at 96 hours. P. falciparum luciferase reporter growth, 96 h. Potency, µM (series often up to 28.7 µM), inactives show at the top dose activity change, negative = inhibition, most hits filed as inhibitors. 6.9% of 320,000 active. AID 504834; also: potency is read from the fitted curve at half-maximal effect; % is scaled to controls: 0 for no effect and ±100 for the full control effect
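Luminescence readout: decreased luciferase signal marks inhibited growth of reporter-expressing P. falciparum in infected red cells (2% hematocrit, 0.05% parasitemia final), exposed to compound two generations (96 h, 37 C, 5% CO2).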
HCV inhibitor = inhibitors of hepatitis C virus infection | Huh7.5.1 HCVcc-Cre infection, luciferase reporter, 44 h | Potency, µM (top dose mostly 41.8 µM), without a hit: at the top dose activity change, negative = inhibition, most hits filed as inhibitors | 3.4% of 340,000 active | AID 651820; also: potency is read from the fitted curve at half-maximal effect; % is scaled to controls: 0 for no effect and ±100 for the full control effect
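Reporter virus HCVcc-Cre (~0.5 moi) infects cells exposed to compound; seeding density 1,000 cells/well with 4 h settling beforehand. Luminescence, 15 sec read, taken 44 h post-infection following a 15 min RT substrate incubation.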
Sm TGR block = inhibitors of Schistosoma mansoni thioredoxin glutathione reductase; purified TGR, DTNB reduction, TNB absorbance 405 nm; Potency, µM (top dose mostly 114 µM), for the others: at the highest dose activity change, negative = inhibition, most hits filed as inhibitors; 3% of 360,000 active; Q962Y6; also: potency is read from the fitted curve at half-maximal effect; % is scaled to controls: 0 for no effect and ±100 for the full control effect; nearly all actives have a fitted effect of over 60% in size
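First, TGR (20 nM dispensed) and NADPH were mixed with compound. Second, a 15 min room-temperature incubation followed. Third, further NADPH and then DTNB were added to start the reaction. Finally, TNB absorbance was monitored kinetically.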
HCMV antiviral = inhibitors of human cytomegalovirus | HFF cells, HCMV-luciferase reporter, 72 h; stronger effect = lower value | activity change, negative = inhibition, % at 57.5 µM | 4.5% of 410,000 active; in the data active = activity change below about -60%; inconclusive = no clear call, values can overlap the other calls; inactive = above about -39%; also: % is scaled to controls: 0 for no effect and ±100 for the full control effect
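Two compound doses tested in HFFs infected with HCMV-luciferase, MOI 1 PFU/cell, 72 h at 37C. Lysate luminescence read with OneGlo; data normalized against buffer-only and 10uM Salinomycin inhibitor controls.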
SARS PLpro yeast = inhibitors of SARS-CoV papain-like protease in yeast; S. cerevisiae expressing SARS-CoV PLpro, growth rescue; Potency, µM (top dose mostly 32.9 µM), without a hit: at the top dose activity, positive = growth rescue, hits mostly activators; 0.19% of 330,000 active; calls by dose curve; also: potency is read from the fitted curve at half-maximal effect; 0% is about no effect; nearly all actives have a fitted effect of over 55% in size
Pf growth 48h = P. falciparum growth inhibition at 48 hours (one generation); P. falciparum luciferase growth in erythrocytes, 48 h; Potency, µM (series often up to 28.7 µM), for inactives: at the highest dose activity change, negative = inhibition, most hits filed as inhibitors; 5.9% of 310,000 active; AID 504832; also: potency is read from the fitted curve at half-maximal effect; % is scaled to controls: 0 for no effect and ±100 for the full control effect
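Cell-based growth assay: transgenic P. falciparum expressing firefly luciferase, cultured in red cells within RPMI 1640 containing 0.5% w/v Albumax, 24 mM bicarbonate and gentamycin. A drop in luciferase activity indicates inhibition.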
The depositor's hits bear a star; ? = inconclusive; · = no result given; [ ] = remark or other dose. A selection: hits, their analogues and other compounds. The true share with any hit is near 15%. Unless noted, calls follow the shape of the dose curve; as a rule, active = well fitted curve in the direction sought with a large enough effect; inconclusive = small, poorly fitted or top-dose-only effect, or another doubt; inactive = no such curve, though single readings can be large; an effect the other way counts as inactive or inconclusive.

SMILES | Pf growth 96h | HCV inhibitor | Sm TGR block | HCMV antiviral | SARS PLpro yeast | Pf growth 48h
Cc1ccc(N2CC(C(=O)Nc3ccc(C)c(S(=O)(=O)N(C)C)c3)CC2=O)cc1 (stereo unspecified) | ? | ? | 7.1% | 9.8 | -0.3% | ?
O=c1ccn(-c2cccc(C(F)(F)F)c2)nc1-c1ccn(-c2ccccc2)n1 | 0.0% | -14.0% | 0.0% | -37.8 | -1.7% | 10.4µM*
COc1ccc(N2CCC(CNS(=O)(=O)c3cccc(C(F)(F)F)c3)C2)cc1 (stereo unspecified) | ? | ? | 31.6µM* | 36.9 | -9.3% | ?
O=S(=O)(/C=C/C=C/S(=O)(=O)c1ccccc1)c1ccccc1 | · | 8.91µM* | · | -78.1* | · | ·
Cc1ccc(S(=O)(=O)N[C@H](C(=O)NCC2CCC(C(=O)O)CC2)C(C)C)cc1 (stereo partly specified) | -3.0% | 18.5% | 7.4% | 17.1 | 2.5% | 8.9%
N#CCOc1coc(CN2CCN(c3ccccc3)CC2)cc1=O | -17.1% | 5.9% | 0.0% | 37.1 | -2.1% | 9.5%
COc1ccccc1N1C(=O)C2C3C=CC(CC3)C2C1=O (stereo unspecified) | -24.3% | 0.2% | -16.5% | 8.1 | 4.2% | 10.4µM*
CCCCC[C@H]1CCCCC[C@H](O)C[C@H](O)[C@@H](O)/C=C/C(=O)O1 | · | · | · | -17.4 | · | ·
Cc1ccc2c(c1)c(N=NC(N)=S)c(O)n2Cc1ccccc1 | ? | 0.1% | 4.6% | -4.8 | 13.4% | -26.5%
COC(=O)C(C)Sc1nnc(Cc2cc(=O)[nH]c(=O)[nH]2)n1-c1ccc(OC)cc1 (stereo unspecified) | 0.828µM* | 13.0% | -1.8% | ? | -2.2% | ·
COc1cccc(CNc2nc3cc(-c4ccsc4)sc3c(=O)n2C)c1OC | · | · | · | -68.3* | · | ·
CCCN1CCc2c(sc(NC(=O)c3ccc(S(=O)(=O)N4CCN(C(=O)OCC)CC4)cc3)c2C(N)=O)C1 | ? | ? | -10.3% | -2.7 | 0.1% | 10.4µM*
Cc1cccc(C)c1-n1c(SCC(=O)N2CC(=O)Nc3ccccc32)nc2ccccc2c1=O | -101.1% | ? | 8.1% | ? | 2.4% | 13.1µM*
Cc1ccc2c(c1)C(=O)C(=O)N2Cc1ccc(Br)cc1 | · | ? | · | -76.3* | -6.9% | ·
CCCCn1ccnc1C(=O)c1cc(S(=O)(=O)N2CCOCC2)ccc1C | -26.0% | 11.2µM* | -12.0% | -66.1* | -6.6% | ·
CCOc1ccc(CCNC(=O)C2CC(=O)N(CCc3ccccc3)C2)cc1OCC (stereo unspecified) | ? | -26.1% | 0.8% | -71.6* | 5.4% | -2.4%
O=C(NC(=S)Nc1ccc(N2CCOCC2)cc1)c1ccccc1 | 33.0% | 7.0% | 15.8µM* | 11.9 | -0.5% | 216.1%
COc1cc(C(=O)Nc2nc3ccccc3s2)ccc1OCc1c(C)noc1C | ? | ? | 8.7% | 35.3 | -2.3% | 11.7µM*
Nc1ncnc2c1ncn2CCOc1ccccc1 | 87.0% | 26.5% | -1.5% | 38.0 | -2.7% | -8.3%
C/C(=N\NC(=S)NC1CCCCC1)c1cccc(C(F)(F)F)c1 | ? | -25.7% | -3.0% | 3.1 | -1.9% | 3.7µM*
COc1ccc(C[C@H]2CN3C(=NC[C@@H]3Cc3ccccc3)N2CCNC(=O)c2ccc(C)c(Br)c2)cc1 | 5.22µM* | ? | 11.2µM* | · | 0.6% | ?
COCc1cc(C)nc2sc3c(=O)n(-c4cc(C)ccc4C)nnc3c12 | · | · | 3.1% | 44.7 | · | ·
COc1cccc(N2CCN(C(=O)c3ccc4c(Cl)c5c(nc4c3)CCCC5)CC2)c1 | · | · | -0.7% | -75.5* | · | ·
CCCCC1=CC2=CC(=O)C(C)(OC(=O)CC)C(=O)C2=CN1Cc1ccccc1 (stereo unspecified) | ? | -6.5% | -17.4% | -37.5 | -5.6% | ?
CC(C)C(=O)N1CCN(c2ccc(NC(=O)c3ccc4c(c3)OCCO4)cc2Cl)CC1 | 4.65µM* | 12.6µM* | -23.8% | -80.3* | -3.2% | ·
SMILES | Pf growth 96h | HCV inhibitor | Sm TGR block | HCMV antiviral | SARS PLpro yeast | Pf growth 48h
CC(C)n1c(-c2ccco2)csc1=Nc1cccnc1 | 5.4% | ? | -17.7% | -79.5* | -11.0% | ?
CCOC(=O)[C@]12CCCC=C1N(Cc1ccc3c(c1)OCO3)C(=O)[C@H](CC(=O)N1CCCCC1)C2 | · | · | · | -19.4 | · | ·
CN(C)c1nc(=NCc2ccco2)ss1 | 2.62µM* | -12.3% | 5.4% | · | -1.8% | ?
CCc1c(-c2ccccc2)ncn1Cc1cccc(-c2ccccc2)c1 | · | · | · | -67.9* | · | ·
CCc1nnc(NS(=O)(=O)c2ccc(N3C(=O)C4CC=C(Cl)CC4C3=O)cc2)s1 (stereo unspecified) | 33.6% | 3.8% | -29.5% | 6.8 | 12.0% | ·
CCN(C(=O)COC(=O)CNC(=O)C12CC3CC(CC(C3)C1)C2)C1CCS(=O)(=O)C1 (stereo unspecified) | -14.3% | -7.3% | 2.6% | -101.9* | 5.7% | 38.5%
O=C(NC1CCCC1)C1C(c2ccc(C(F)(F)F)cc2)=Nc2ccccc2N1C(=O)c1cc2ccccc2[nH]1 (stereo unspecified) | · | · | · | 19.3 | · | ·
O=[N+]([O-])c1ccc(COc2cccc(CN3CCCCC3)c2)cc1 | · | ? | · | -13.5 | · | ·
COc1ccc(N2CCN(C(=O)CN(c3ccc(OC)cc3)S(=O)(=O)c3ccccc3)CC2)cc1 | -7.6% | ? | 2.1% | -31.9 | -0.6% | 11.7µM*
CC(=O)Nc1ccc(NC(=O)C2C3CCC(C3)C2C(=O)O)cc1 (stereo unspecified) | 22.1% | 7.1% | -2.3% | · | -0.3% | -7.4%
O=C(Oc1ccc(Cl)c2cccnc12)C12CC3CC(CC(C3)C1)C2 | 9.7% | 10.1% | -2.2% | ? | -75.1% | ?
CC(C)N1C(=O)CSC1c1ccc(Br)cc1 (stereo unspecified) | ? | 5.0% | 0.5% | 6.0 | 0.6% | -11.5%
Cc1ccc(Nc2nc(N)nc(CN3CCN(c4ccccc4)CC3)n2)cc1Cl | ? | ? | -2.4% | 2.4 | -0.5% | ?
COc1ccc2[nH]c(C)c(CCN3C(=O)C4CC=CCC4C3=O)c2c1 (stereo unspecified) | -3.4% | -15.2% | 6.1% | -28.1 | -0.1% | ·
CN(C)S(=O)(=O)c1cccc(NC(=O)c2ccc(-n3cncn3)c([N+](=O)[O-])c2)c1 | ? | ? | 4.8% | -1.0 | 6.7% | -12.9%
CCOC(=O)CCCc1ccc(/C(C)=N/NC(=S)NC)cc1 | 0.0% | -25.5% | -8.7% | -95.0* | 6.4% | -20.0%
Cc1cccc(-c2nc(S(=O)(=O)c3ccc(F)cc3)c(NCCCN3CCOCC3)o2)c1 | 13.1µM* | -12.2% | -8.2% | -15.9 | 3.7% | ?
Cn1nc(-c2ccc(C(=O)Nc3cccnc3)cc2)c2ccccc2c1=O | ? | -6.2% | -34.3% | -38.4 | ? | 6.57µM*
COc1ccc(N2CCN(CCNC(=O)c3c(C)cc(=O)oc3C)CC2)cc1 | ? | -2.1% | -17.1% | -13.0 | -1.3% | 11.7µM*
CCOC(=O)Cc1ccc(NC(=O)NC(C)c2c(-n3cccc3)sc(C)c2C)cc1 (stereo unspecified) | · | · | 3.0% | -15.6 | · | ·

From PubChem
